High-throughput results (PubChem)
Six1-Eya2 inh – Six1/Eya2 interaction inhibition; Q15475+O00167; AlphaScreen GST-Six1/His-Eya2 binding, biochemical; active compounds read low; activity change, % (no concentration beside the values); 360,000 tested, 0.56% active; AID 651725; in the data active = activity change below about -65%; inconclusive = mostly about -30% to -63%; note: % is set by controls: 0 for no effect and ±100 for the full control effect
Target sequence (O00167 whole entry, looked up): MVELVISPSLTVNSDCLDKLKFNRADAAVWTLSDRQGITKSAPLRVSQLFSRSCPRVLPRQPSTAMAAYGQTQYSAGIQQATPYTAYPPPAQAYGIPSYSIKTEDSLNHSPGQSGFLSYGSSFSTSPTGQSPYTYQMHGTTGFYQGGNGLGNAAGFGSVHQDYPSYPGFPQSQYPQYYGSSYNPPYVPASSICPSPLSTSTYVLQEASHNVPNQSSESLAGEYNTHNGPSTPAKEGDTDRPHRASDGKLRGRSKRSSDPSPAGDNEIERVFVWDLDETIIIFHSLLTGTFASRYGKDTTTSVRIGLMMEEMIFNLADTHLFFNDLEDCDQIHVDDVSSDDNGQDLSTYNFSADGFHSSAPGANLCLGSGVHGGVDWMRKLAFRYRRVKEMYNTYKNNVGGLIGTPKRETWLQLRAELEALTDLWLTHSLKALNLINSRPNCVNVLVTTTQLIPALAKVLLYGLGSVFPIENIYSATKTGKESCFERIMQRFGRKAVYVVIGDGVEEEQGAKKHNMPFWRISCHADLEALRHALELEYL
Target sequence (Q15475 whole entry, looked up): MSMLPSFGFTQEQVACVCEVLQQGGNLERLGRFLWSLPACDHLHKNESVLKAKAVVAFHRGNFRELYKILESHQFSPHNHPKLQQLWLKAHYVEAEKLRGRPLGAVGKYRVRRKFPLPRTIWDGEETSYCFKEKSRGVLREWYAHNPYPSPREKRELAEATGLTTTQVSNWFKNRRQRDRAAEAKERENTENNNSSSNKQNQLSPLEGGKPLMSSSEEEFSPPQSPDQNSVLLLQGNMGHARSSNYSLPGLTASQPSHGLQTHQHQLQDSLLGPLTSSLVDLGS
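GST-Six1 + His-Eya2 (5X stock: 250/500 nM); Tris pH 8.0, 300 mM NaCl, 0.05% BSA, 0.02% Tween 20; GSH donor/Ni acceptor beads; 1 h 37 °C dark; AlphaScreen readout.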
S2 tox – viability counter-screen for ATXN expression inhibitors; S2 cells (HEK-293 line with an ATXN2-luciferase reporter) viability, CellTiter-Fluor protease fluorescence, 24 h; Potency, µM (titrated, usually from 56.7 µM), hits mostly cytotoxic; 400,000 tested, 0.49% active; note: potency is the fitted concentration of half-maximal effect; nearly all actives have a fitted effect of over 40% in size
HepG2 tox – counter-screen for TGF-b inhibitors: cytotoxicity in HepG2 cells | HepG2 CAGA-GFP viability, ATP luminescence, 18 h | Potency, µM (doses to about 46.1 µM), without a hit: top-dose activity change, negative = cytotoxicity, hits mostly cytotoxic | 410,000 tested, 0.76% active | AID 588856; note: potency is the fitted concentration of half-maximal effect
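CellTiter-Glo luminescence gave cytotoxicity after 18 hours at 37 degrees C. The cells were HepG2 CAGA-GFP in 1% FBS DMEM, stimulated with 500 pg/mL TGF-beta after compound addition. %Activity was normalised to no-cell wells (complete cell-killing) and DMSO (no toxicity), and curves were fitted and classified.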
CtBP-E1A inh – blocks the CtBP interaction with E1A; AlphaScreen GST-E1A/His-CtBP binding, 1536-well; active compounds read low; activity change, % (test concentration not listed); 340,000 tested, 0.49% active; in the data active = activity change below about -65%; inconclusive = mostly about -30% to -63%; note: % is set by controls: 0 for no effect and ±100 for the full control effect
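Protein mix (5X: 125 nM each GST-E1A, His-CtBP) was incubated with pinned compound 2 h at 37 deg C in dark, in 50 mM Tris pH 8.0 buffer with 300 mM NaCl. Glutathione donor and nickel acceptor beads followed; AlphaScreen signal read after 1 h.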
TGFb SMAD3 inh – blocks TGF-b signaling | AID 588855 | Potency, µM (titrated, usually from 46.1 µM), without a hit: top-dose activity, negative = inhibition, usual class: inhibitors | 410,000 tested, 1.2% active | HepG2 CAGA-GFP TGF-b/SMAD3 reporter, GFP fluorescence, 18 h; TGF-beta stimulated, 500 pg/mL final; note: potency is the fitted concentration of half-maximal effect; % is set by controls: 0 for no effect and ±100 for the full control effect; nearly all actives have a fitted effect of over 65% in size
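First, reporter cells (HEPG2 CAGA-GFP) rested 2 h at 37 degrees C. Next, compounds were pinned in and TGF-beta added to 500 pg/mL final. After 18 h, GFP was imaged per cell and summed per well.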
ATXN2 expr inh – inhibitors of ATXN2 expression; HEK-293 ATXN2-luciferase reporter, luminescence, 24 h; Potency, µM (titrated, usually from 57 µM), without a hit: at the highest dose activity change, negative = inhibition, most hits filed as inhibitors; 360,000 tested, 0.72% active; AID 1745845; note: potency is the fitted concentration of half-maximal effect; % is set by controls: 0 for no effect and ±100 for the full control effect; nearly all actives have a fitted effect of over 55% in size
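qHTS (up to 57 uM final) was run with 24 h compound exposure of reporter cells at 37 °C. Each well was multiplexed: SteadyGlo luminescence measured ATXN2-luciferase expression after a fluorogenic Gly-Phe-AFC viability readout (25 uM final).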
The depositor's hits bear a star; i = inactive; u = inconclusive; x = no result shown. This is a sample that favours compounds with a hit; in the whole collection about 2.8% have one here. Unless noted, calls come from the whole dose curve; as a rule, active = well fitted curve in the direction sought with a large enough effect; inconclusive = small, poorly fitted or top-dose-only effect, or another doubt; inactive = no such curve, though single readings can be large; an effect the other way counts as inactive or inconclusive.

SMILES	Six1-Eya2 inh	S2 tox	HepG2 tox	CtBP-E1A inh	TGFb SMAD3 inh	ATXN2 expr inh
CCOC(=O)c1[nH]c2ccc(OC)cc2c1NC(=S)N1CCN(c2cccc(C)c2C)CC1	-18	i	10µM*	-19	18µM*	-31%
CCCS(=O)(=O)NCc1c(C)ncc2c1CCN(C(=O)/C=C/c1ccccc1)C2	x	i	x	x	x	x
CCC(C)NC(=O)c1ccccc1NC(=O)c1ccc(CSc2ccccc2)cc1 (stereo not drawn)	-7	i	16µM*	5	u	-11%
O=C(C[n+]1ccccc1)c1ccc(-c2ccccc2)cc1	8	i	-11%	-7	-17%	u
O=C(N/N=C/c1ccc(-c2ccc(Cl)c(C(=O)O)c2)o1)c1cc2c(ccc3ccccc32)o1	u	i	-16%	-85*	0%	2%
Oc1[nH]c2ccccc2c1N=Nc1ccccn1	0	i	-19%	6	-15%	54%
O=[N+]([O-])c1ccc(Oc2cccc3cccnc23)c([N+](=O)[O-])c1	u	i	-37%	-79*	u	11%
O=C(O)COc1ccccc1/C=N/NC(=O)c1cc(-c2ccccc2)nc2ccccc12	-29	i	6%	-26	-1%	-20%
COCCN1CCN(C(=O)c2cnn(-c3nccc(-c4ccco4)n3)c2C(C)C)CC1	x	i	x	x	x	x
CC1CCCCN1CCCNC(=O)c1ccc2c(c1)sc1nc(-c3ccc(F)cc3)cn12 (stereo not drawn)	x	32µM*	13µM*	x	u	14µM*
CCn1c2ccccc2c2cc(CN3CCN(Cc4ccc(Br)cc4)CC3)ccc21	x	x	11µM*	x	u	x
CC(C)N1CCc2c(sc(NC(=O)c3cc(-c4cccs4)nc4ccccc34)c2C(N)=O)C1	9	x	18µM*	-2	-23%	u
Cc1ccc2sc(N(Cc3cccnc3)C(=O)CCS(=O)(=O)c3ccccc3)nc2c1C	x	x	-40%	x	0%	x
O=C(NNS(=O)(=O)c1ccc(F)cc1)c1ccccc1	12	i	-10%	-17	14%	2%
CC1(Cc2ccc3c(c2)OCO3)C(=O)Nc2ccc(-c3cccc(C(F)(F)F)c3)cc21 (stereo not drawn)	11	u	18µM*	6	u	u
Cc1ccc(C)c(/C=C/C(=O)c2ccccc(=O)c2O)c1	-9	u	-70%	27	u	18µM*
O=C(CSc1nc(-c2ccc(F)cc2)[nH]c1-c1ccc(F)cc1)Nc1ccc2c(c1)OCO2	x	u	-69%	x	7.1µM*	u
O=C(Nc1ccccc1C(=O)O)c1ccc(NC(=O)C2CCCCC2)cc1	-83*	i	20%	-77*	0%	7%
CN(C)c1ccc(C=c2c3ccccc3n3c2c2c([n+]3C)CCCC2)cc1	u	22µM*	-51%	-14	2.5µM*	8.9µM*
COc1ccc(C(C[N+](=O)[O-])c2c(-c3ccccc3)cc3ccccn23)c(OC)c1 (stereo not drawn)	-20	i	11µM*	-6	10µM*	0%
Nn1cnc2c(c1=O)C1(CCCCC1)Cc1ccccc1-2	14	i	11µM*	12	8.9µM*	-13%
CC1=C(SCc2ccccc2)C(=O)c2ccccc2C1=O	u	u	13µM*	u	7.9µM*	u
Cc1ccc(NC(=O)CN2C(=O)c3ccccc3Sc3ccc(C(=O)N4CCOCC4)cc32)cc1C	x	x	-29%	x	u	x
C#CCCc1ccccc1/C=[N+](/C)[O-]	5	i	-94%	5	16µM*	-7%
COc1ccccc1C(=O)NCc1nnnn1-c1ccc(C)c(C)c1	x	x	2%	x	-5%	x
SMILES	Six1-Eya2 inh	S2 tox	HepG2 tox	CtBP-E1A inh	TGFb SMAD3 inh	ATXN2 expr inh
CCOc1ccc(-c2ccc(/C=C3/C(=N)N4C(C)=CSC4=NC3=O)o2)c([N+](=O)[O-])c1	u	u	-6%	2	-29%	-10%
COc1ccc(Br)cc1/C=N/NC(=O)c1cccnc1	9	i	-4%	0	-3%	-15%
Cc1cc(O)c(C(C)C)cc1N=Cc1ccccc1[N+](=O)[O-]	0	u	-4%	-3	4%	18µM*
Cc1nnc(N/N=C\c2ccc(-c3ccccc3[N+](=O)[O-])o2)n1N	u	i	-106%	-1	8.9µM*	7%
CCCc1cc(=O)n2[nH]c(C)c(-c3ccccc3)c2n1	0	i	-27%	1	-5%	-32%
CCCc1[nH]n(-c2nc3ccccc3s2)c(=O)c1C=NCCCOC	3	i	-46%	-3	-18%	11%
CCCCCCn1c(=O)c2c(ncn2C)n(C)c1=O	x	i	x	x	x	8%
CCN(CC)C(=O)[C@H]1C[C@H](CC(=O)NCC23CC4CC(CC(C4)C2)C3)C(=O)N2CCc3c([nH]c4ccc(Cl)cc34)[C@]12C	-10	u	-92%	-5	13µM*	u
[2H]c1c([2H])c([2H])c(C(=O)c2sc(N3CCCCCC3)nc2-c2ccccc2)c([2H])c1[2H]	27	i	3%	44	14µM*	2%
COc1ccc(OCC(=O)N(Cc2cccs2)c2ccc(OC)cc2)cc1	x	x	-10%	x	-28%	x
COc1cccc(-c2noc(COc3ccccc3Cl)n2)c1	x	i	-8%	x	16%	77%
CCCn1nnc(NC(=O)c2ccc3ccccc3c2)n1	6	i	5%	0	4%	22%
CCN(CC)c1ccc(/C=N/NC(=O)c2ccc3nc[nH]c3c2)c(O)c1	u	i	3%	-75*	-2%	2.8µM*
Cc1cc(C(=O)CN2C(=O)c3ccccc3S2(=O)=O)c(C)n1-c1ccccc1	-18	i	-4%	-7	-6%	4.5µM*
O=C(NCCc1nnc2n1CCN(Cc1ccccn1)CC2)c1ccc(F)cc1	x	i	x	x	x	x
CCc1ccc(NC(=O)CSC2=Nc3ccccc3C3=NC(CC(=O)NCc4ccc5c(c4)OCO5)C(=O)N23)cc1 (stereo not drawn)	x	25µM*	-29%	x	-33%	8%
Cc1cc(C(=O)CCl)c(C)n1-c1cccc([N+](=O)[O-])c1	-27	25µM*	-95%	10	u	u
CCOC(=O)[C@]12Cc3c(cc(OC)c(OC)c3OC)[C@H]1N(C1CCCCC1)C(=O)c1cc(OC)ccc12	-7	14µM*	x	-1	x	u
O=C(c1cccs1)N1CCN(C(=O)c2cccs2)C1=S	1	x	-50%	-7	6.3µM*	u
